# Rce1 inh: inhibitors of yeast Ras-converting enzyme | Q03530 | yeast membranes, quenched prenylated peptide cleavage fluorescence | calls only | 0.27% of 290,000 active | AID 2563;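 active = fall in fluorescence gain of 50% or more versus controls, with final raw signal at or below 3038400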;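 note: plate controls were neutral control wells for no effect and wells lacking membranes for full effect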
# CHT allo act: allosteric activators of human choline transporter CHT; CHT-expressing cells, membrane potential dye, choline EC20; stronger effect = higher value; LV-AA mutant CHT in HEK293 cells; B-score at 10 µM; 0.49% of 310,000 active; AID 488977;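 active = initial fluorescence not abnormally high and integrated response B-score, plate-corrected, over 3 SD above library mean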
# ANO1 block: blocks the mouse calcium-activated chloride channel TMEM16A | AID 588511 | HEK293 TMEM16A/YFP iodide influx fluorescence, ionomycin | Q8BHY3 | normalized B-score (activity score, 25-100; higher = stronger inhibition) at 10 µM | 1.2% of 310,000 active;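 active = ratio plate-corrected score three or more library SD toward inhibition, starting fluorescence score within five deviations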;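 note: score derived from kinetic fluorescence span divided by baseline fluorescence per well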
# Kir21 inh: blocks the mouse Kir2.1 inward-rectifier potassium channel. HEK293-Kir2.1, FluxOR thallium flux fluorescence; stronger effect = lower value. B-score at 10 µM. P35561. 0.85% of 310,000 active;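 active = fluorescence ratio B-score at or below minus 3 SD of library scores, with starting-brightness B-score within 2 SD, cut at about -4.2 in these data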;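 note: channel flux triggered by added potassium and thallium sulfate stimulus; B-score of peak minus minimum fluorescence over baseline after thallium stimulus; more negative B-score means stronger Kir2.1 block with less thallium influx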
# TMEM16A act: activators or potentiators of mouse TMEM16A chloride channel. Q8BHY3. HEK293 TMEM16A/YFP-H148Q/I152L, iodide quench fluorescence; stronger effect = lower value. B-score at 10 µM. 0.3% of 340,000 active;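 active = fluorescence-ratio B-score plate-corrected deviation score at least 3 library SD below zero, with starting fluorescence score within 5 deviations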;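 note: channel opened by trigger with iodide after compound preincubation; score built on the fluorescence ratio of max minus min over baseline; more negative score means more quench and so TMEM16A activation or potentiation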
# CHT block: inhibitors of human choline transporter CHT; Q9GZV3; B-score at 10 µM; CHT-expressing cells, membrane potential dye, choline response; stronger effect = lower value; 0.86% of 310,000 active;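 active = B-score over 3 SD under the library average, and starting fluorescence ratio not unusually high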;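 note: choline stimulus applied at its EC90 after an EC20 pre-addition; B-score computed on integrated fluorescence ratio after choline addition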
# Numbers without * were called inactive; i = inactive; x = no result given; + = active, no number. Rows were chosen to be rich in hits. Some 3.2% of all compounds tested hit in one or more screens of this group.
SMILES,Rce1 inh,CHT allo act,ANO1 block,Kir21 inh,TMEM16A act,CHT block
O=C1N/C(=C\c2ccc(O)cc2)C(=O)c2ccccc21,i,i,25*,-0.88,i,i
O=c1c(C=NCCN2CCNCC2)c(-c2ccccc2)[nH]n1-c1ccc([N+](=O)[O-])cc1,i,i,i,-5.4*,x,i
COc1cc(/C=C2\C(=O)ON=C2c2ccc(Cl)cc2)ccc1O,i,i,i,-4.8*,-5.9*,i
CC(=O)c1cccc(NC(=O)NCCc2c[nH]c3ccccc23)c1,i,i,i,0.22,i,i
O=C(COC(=O)C1CCN(c2ccc(C(F)(F)F)cn2)CC1)Nc1ccc(Cl)cc1,i,i,i,0.05,i,i
COCCCNCCOCCOc1c(OC)cccc1OC,i,i,i,0.01,i,i
CCn1c(SCC(=O)NC(C)c2ccccc2)nc2ccccc21 (stereo not drawn),i,i,i,-3.4,i,i
COc1ccc(N2CCN(C(=O)NCc3cccc(OC)c3)CC2)cc1,i,i,i,-0.57,i,i
Cc1ccc(Nc2nc(CSc3nnc(-c4cccs4)o3)cs2)cc1,i,i,i,-0.12,i,i
O=[N+]([O-])c1ccc(N=Nc2c(Cl)cc(O)cc2Cl)cc1,i,i,100*,-6.9*,-5.2*,i
N#CC1(CCCN2CCCCC2)c2ccccc2CCc2ccccc21,x,i,i,-5.6*,i,i
Cc1noc(C)c1CSc1nnc2scc(-c3ccccc3)n12,i,i,i,-5.2*,i,i
Cc1onc(-c2c(F)cccc2Cl)c1C(=O)c1ccc(F)cc1,i,i,i,-4.8*,i,i
CCc1ccccc1Nc1ncnc2ccccc12,i,i,i,-2.4,i,i
COCCNC(=O)c1cc(-c2ccccc2C)nn1CC1CC(c2cccnc2)=NO1 (stereo not drawn),x,x,x,x,i,x
CCCn1c(SCC(=O)N2c3ccccc3CC2C)n[nH]c1=O (stereo not drawn),x,x,x,x,i,x
CC1=C(C(=O)OCc2ccccc2)C(c2cccs2)N2C(=O)CCSC2=N1 (stereo not drawn),i,i,i,-0.65,i,i
COc1cccc(-c2nc(-c3ccccc3)c(-c3ccccc3)[nH]2)c1OCC(=O)O,i,i,i,1.6,i,-6.6*
Cc1cc(C)c(C(=O)COC(=O)c2cccc(S(=O)(=O)NCc3ccccc3)c2)cc1C,i,i,i,-4.3*,i,i
C(=C\c1ccccc1)/CSc1nnc(-c2cnccn2)n1Cc1ccco1,i,i,i,-5.3*,i,i
CC1(C)C(=O)Nc2ccccc2N1C(=O)COc1cc(Cl)ccc1Cl,x,x,x,x,i,x
CC(C)C(NC(=O)CSCc1ccc([N+](=O)[O-])cc1)C(C)C,i,i,i,-4.5*,i,i
NC(=S)N/N=C/c1c[nH]c2ccc(OCc3ccccc3)cc12,i,i,25*,-0.07,i,i
Cc1onc(-c2ccccc2Cl)c1C(=O)Nc1ccc(F)c(F)c1,i,i,i,-0.76,x,i
CC(NCc1ccc(-c2ccccc2)cc1)C(O)c1ccccc1 (stereo not drawn),i,i,i,-14*,i,i
O=C1NN(c2ccccc2)C(=O)/C1=C\c1ccccc1OCC(=O)N1CCOCC1,i,i,25*,-0.19,i,i
O=C(COC(=O)c1ccc(Cl)cc1Cl)Nc1cccc(S(=O)(=O)NC2=NCCC2)c1,x,x,x,x,i,x
Cc1cc(=O)cc(C)n1-c1ccc(F)cc1F,i,i,i,0.07,i,i
CCCn1c(N)c(N(CCOC)C(=O)c2ccc(N(C)S(=O)(=O)c3ccc(C)cc3)cc2)c(=O)[nH]c1=O,i,i,i,1,i,i

# High-throughput results as filed in PubChem BioAssay.
